# In the supplement of paper PMC12024424:
# Where a name gives a salt, the structure may show the parent alone.
# System: Staphylococcus aureus Sa2 (MRSA, cystic fibrosis isolate)
# Test: growth reduction vs untreated control (viable cell count); higher = stronger antibacterial activity; extreme values may be limits of the assay
# Conditions: 0.1 mM; 24 h
# Experimental: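 Single-dose screen of the MedChem Express Drug Repurposing Library (0.1 mM, 1% DMSO) against planktonic MRSA S. aureus Sa2 (CF isolate) in TSB in 96-well plates, 37 °C aerobic, 24 h. Assays were run in triplicate and repeated twice.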
row,Structure (SMILES),growth reduction [%]
1,O=c1[nH]c(=O)n([C@H]2C[C@H](O)[C@@H](CO)O2)cc1F [Floxuridine],100
2,CN1CCN(c2ccc(C(=O)Nc3n[nH]c4ccc(Cc5cc(F)cc(F)c5)cc34)c(NC3CCOCC3)c2)CC1 [Entrectinib],96
3,O=C(O)CNC(=O)c1c(=O)cc(CCc2ccccc2)n2[nH]cnc12 [Enarodustat],92
4,O=C(NCc1c(F)cc(F)cc1F)c1cn2c(c(O)c1=O)C(=O)N1[C@H]3CC[C@H](C3)O[C@@H]1C2 [Bictegravir],100
5,Clc1ccc(Nc2nnc(Cc3ccncc3)c3ccccc23)cc1 [Vatalanib (dihydrochloride)],100
6,C/C=C(/C(=C/C)c1ccc(O)cc1)c1ccc(O)cc1 [Dienestrol],92
7,CC(C)(C)c1cc(-c2cc(-c3ccc(C(=O)O)cc3)ccc2OCCO)ccc1N1CCCC1 [Trifarotene],100
8,CCCCN(CCCC)C(=O)CN1C[C@H](c2ccc3c(c2)OCO3)[C@@H](C(=O)O)[C@@H]1c1ccc(OC)cc1 [Atrasentan (hydrochloride)],98
9,C#C[C@]1(O)CC[C@H]2[C@@H]3CCC4=CCCC[C@@H]4[C@H]3C(=C)C[C@@]21CC [Desogestrel],100
10,CCN(CC)CCOc1ccc(/C(=C(/Cl)c2ccccc2)c2ccccc2)cc1 [Enclomiphene (citrate)],100
11,Clc1ccc(COC(Cn2ccnc2)c2ccc(Cl)cc2Cl)c(Cl)c1 (stereo not given) [Miconazole (nitrate)],100
12,CC(=O)O[C@@H]1CC[C@@]2(C)[C@@H](CC[C@]3(C)[C@@H]2C(=O)C=C2[C@@H]4[C@@H](C)[C@H](C)CC[C@]4(C)CC[C@]23C)[C@@]1(C)C(=O)O,100
13,Cc1ccc(Cl)c(Nc2ccccc2C(=O)O)c1Cl [Meclofenamate (sodium)],99
14,CC(=O)Oc1ccccc1C(=O)Nc1ncc([N+](=O)[O-])s1 [Nitazoxanide],100
15,COc1cc(F)c(F)c(Nc2ccc(I)cc2F)c1NS(=O)(=O)C1(C[C@H](O)CO)CC1 [Refametinib],100
16,COc1cc(NCc2ccc3nc(N)nc(N)c3c2C)cc(OC)c1OC [Trimetrexate],100
17,CCCCCCCCCCCC1=C(O)C(=O)C=C(O)C1=O [Embelin],100
18,CC/C(=C(/c1ccc(/C=C/C(=O)O)cc1)c1ccc2[nH]ncc2c1)c1ccc(F)cc1Cl [Brilanestrant],100
19,CC(/C=C/C=C(\C)C(=O)O)=C\C=C\C=C(C)\C=C\C=C(/C)C(=O)O [Transcrocetin meglumine salt],92
20,CC(C)Nc1nc2cc(Cl)c(Cl)cc2n1[C@H]1O[C@@H](CO)[C@H](O)[C@@H]1O [Maribavir],94

row,Structure (SMILES),growth reduction [%]
1,C=CCc1ccc(O)c(-c2cc(CC=C)ccc2O)c1 [Magnolol],100
2,CCC(c1ccccc1)c1c(O)c2ccccc2oc1=O (stereo not given) [Phenprocoumon],95
3,O=C(O)C1(c2ccc(-c3ccc(Cl)c(Cl)c3)c(F)c2)CC1 [Itanapraced],100
4,CC(C)(C)OC(=O)N[C@H]1CCCCC/C=C\[C@@H]2C[C@@]2(C(=O)NS(=O)(=O)C2CC2)NC(=O)[C@@H]2C[C@@H](OC(=O)N3Cc4cccc(F)c4C3)CN2C1=O [Danoprevir],100
5,CCCCCCCC/C=C/CCCCCCCC(=O)OC[C@H]1O[C@@H](n2ccc(N)nc2=O)C(F)(F)[C@@H]1O [Gemcitabine (elaidate)],100
6,O=C(O)c1ccc2nc(-c3cc(Cl)cc(Cl)c3)oc2c1 [Tafamidis],100
7,CCCc1nc2c(C)cc(-c3nc4ccccc4n3C)cc2n1Cc1ccc(-c2ccccc2C(=O)O)cc1 [Telmisartan],100
8,COCCNCc1ccc(-c2cc3nccc(Oc4ccc(NC(=O)C5(C(=O)Nc6ccc(F)cc6)CC5)cc4F)c3s2)nc1 [Sitravatinib],100
9,C1CCC(C(CC2CCCCN2)C2CCCCC2)CC1 (stereo not given) [Perhexiline maleate],100
10,Cc1c(CN(C)C(=O)/C=C/c2cnc3c(c2)CCC(=O)N3)oc2ccccc12,100
11,CC(C)/N=c1\cc2n(-c3ccc(Cl)cc3)c3ccccc3nc-2cc1Nc1ccc(Cl)cc1 [Clofazimine],100
12,CSc1ccc(OCc2ncc([N+](=O)[O-])n2C)cc1 [Fexinidazole],93
13,CC(C)(C)c1cc(C(C)(C)C)c(NC(=O)c2c[nH]c3ccccc3c2=O)cc1O [Ivacaftor],99
14,C=Cc1cc(O)cc2nc(-c3ccc(O)c(F)c3)oc12 [Prinaberel],100
15,CCCCOc1nc(N)c2c(n1)N(Cc1cccc(CN3CCCC3)c1)CC(=O)N2 [Vesatolimod],98
16,COc1cccc2c1C(=O)c1c(O)c3c(c(O)c1C2=O)C[C@@](O)(C(=O)CO)C[C@@H]3O[C@H]1C[C@H](N)[C@H](O)[C@H](C)O1 [Doxorubicin (hydrochloride)],100
17,C=C(C)[C@@H]1CC[C@]2(C(=O)O)CC[C@]3(C)[C@H](CC[C@@H]4[C@@]5(C)CC[C@H](OC(=O)CC(C)(C)C(=O)O)C(C)(C)[C@@H]5CC[C@]43C)[C@@H]12 [Bevirimat],100
18,Cc1nc2sccn2c(=O)c1CCN1CCC(=C(c2ccc(F)cc2)c2ccc(F)cc2)CC1 [Ritanserin],100
19,CC(C)(C)C#Cc1cc(N(C(=O)[C@H]2CC[C@H](C)CC2)[C@H]2CC[C@H](O)CC2)c(C(=O)O)s1 [Lomibuvir],95
20,C[C@@H](OC[C@@]1(c2ccccc2)CC[C@]2(CCC(=O)N2)CN1)c1cc(C(F)(F)F)cc(C(F)(F)F)c1 [Rolapitant],100
